Pf Dd2 growth: inhibitors of Plasmodium falciparum Dd2 growth | P. falciparum Dd2 growth, SYBR Green, 72 h | Potency, µM (titrated, usually from 28.9 µM), without a hit: top-dose activity, negative = inhibition, usual class: inhibitors | actives 4.3% (n = 120,000) | AID 1347417; active means well fitted inhibition curve with a large enough effect;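 further: plate controls were DMSO vehicle for no effect and reference drug for full effect; nearly all actives have a fitted effect of over 65% in size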
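Readout: SYBR Green fluorescence, 485 nm excitation, 535 nm emission, after ~16 h lysis at 37C. Before that, Dd2-infected red cells (2.5% hematocrit) grew 72 h with compound, 29 uM top final concentration.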
* marks the source's active call; other numbers are inactive results; i = inactive; [ ] = another dose, or the depositor's remark. Many of the other results were omitted from the sample, so hits are more common in it than they were. Potency means the concentration at half of the fitted maximal effect.

SMILES	Pf Dd2 growth
CCn1c(C(=O)N2CCC(C(=O)NCCc3ccccc3)CC2)cc2sccc21	-22.7%
CCOC(=O)Cn1c(=O)n(-c2cccc(Cl)c2)c2nc(-c3ccccc3Cl)nc(C(N)=O)c21	10µM*
CCOc1ccc(NC(=O)Cn2cc(C(=O)C3CC3)c3ccccc32)cc1	4.6%
COc1cccc(NC(=O)c2ccc3c(c2)C(O)CCCCCN3C)c1 (configuration not stated)	-9.3%
COc1ccccc1-c1nc(C(=O)NC2CC2)n2ccccc12	i
COc1cccc(CNC(=O)[C@@H]2C[C@@H](O)CN2C2CCN(C(=O)c3ccncc3)CC2)c1	-19.3%
C#CCN1C(=O)C(O)(CC(=O)c2ccc(OC)c(OC)c2)c2cc(Br)ccc21 (configuration not stated)	-14.9%
CC1=C[C@@H](CNC(=O)C2CCCCC2)[C@H](C(C)C)C[C@H]1Cc1nc2ccc(C)cc2[nH]1	11.2µM*
Cc1ccc(-n2c3c(c(=O)[nH]c2=O)C(NS(=O)(=O)c2ccc(Cl)cc2)(C(F)(F)F)C(=O)N3)cc1 (configuration not stated)	8.91µM*
NCc1ccccc1-c1ccc(O)cc1	5.0%[44.1 µM]
CCCCNC(=O)c1nnn2cc(C)[nH]c(=O)c12	22.1%
FC(F)(F)c1ccc(CN2CCCC3(CC(Cc4ccccc4)=NO3)C2)cc1 (configuration not stated)	-15.3%
Cc1ccn2c(Nc3ccccc3C)c(-c3ccccn3)nc2c1	3.16µM*
O=C(c1ccccc1)N1CCCC2(C1)Nc1cccnc1NC2=NCc1ccccc1 (configuration not stated)	-19.2%[5.79 µM]
CN(c1ccccc1)S(=O)(=O)c1ccc(NC(=O)c2nc(S(C)(=O)=O)ncc2Cl)cc1	15.1%[5.79 µM]
Cc1cccc(C(=O)N2CCC(Cc3n[nH]c(C)n3)CC2)c1	-16.3%
O=C1NC(=NC2CCCC2)C2(CCN(Cc3ccccc3)C2)N1c1cc(F)cc(F)c1 (configuration not stated)	1.41µM*
CCOc1ccccc1CNc1ccc2cc(S(=O)(=O)N3CCC(C)CC3)ccc2n1	-20.5%
O=C1[C@@H]2C[C@@H](O)CN2C2(CN(Cc3c[nH]c4ccccc34)C2)C(=O)N1Cc1ccccc1F	-5.9%
COc1ccccc1NC(=O)C1=C(C)Nc2nnnn2C1c1ccc(C(F)(F)F)cc1 (configuration not stated)	-15.8%
CC(C)c1nc2c(c(-c3ccc(O)cc3)n1)CN(Cc1cccc(C(F)(F)F)c1)CC2	2.51µM*
COC[C@@H]1CNC[C@H]1c1nc(C)no1	-17.5%
COc1ccc(C(=O)N[C@@H]2C[C@H](Cn3cc(CN(C)C)nn3)[C@@H](O)[C@H]2O)cc1	31.9%[44.1 µM]
Cc1ccc(NC(=O)CSc2cn(CC(=O)N3CCCCCC3)c3ccccc23)cc1	-2.3%
COc1ccc(NC(=O)C(=O)NCCc2ccc(OC)c(OC)c2)c(OC)c1	-16.1%
SMILES	Pf Dd2 growth
CN(C)C(=O)c1nc(-c2ccc(Cl)cc2)c2ccccn12	-8.9%[44.1 µM]
O=C(c1ccc(Cl)cc1)N1CC2(CCCN2Cc2cccnc2)Cc2ccccc21 (configuration not stated)	10µM*
Cn1nc(C(=O)N2CCCC(CNC(=O)c3ccc(-c4ccccc4)cc3)C2)ccc1=O (configuration not stated)	-14.5%
O=C(O)[C@@H]1CN(C(=O)CCc2ccc(=O)[nH]n2)C[C@H]1C1CC1	4.7%
c1ccc(CC2=NOC3(CCN(CC4CCCCC4)CC3)C2)cc1	3.55µM*
O=C(Cc1ccccc1)N1CCC2(CC1)CN(c1ncccn1)CC2CO (configuration not stated)	-13.7%
Fc1ccccc1OCc1nc(C2CCCNC2)no1 (configuration not stated)	i
CC(C)NC(=O)NC1CC2(CCN(Cc3ccc(O)cc3)CC2)c2ccccc21 (configuration not stated)	2.82µM*
CC(=O)Nc1cccc(-c2cnc3n[nH]c(-c4ccc(F)cc4C)c3n2)c1	-11.7%[44.1 µM]
Cc1ccc(CN[C@@H]2CO[C@H](CNC(=O)c3cccs3)[C@H]2O)cc1	i
Cc1cn2nnc(C(=O)NC3CCN(Cc4ccccc4)CC3)c2c(=O)[nH]1	26.3%
O=C(Cn1cccc1-c1nc(-c2ccc3c(c2)OCO3)no1)NCc1ccc(F)cc1F	12.1%
O=C1CCN(C(=O)[C@@H]2CCCN2C(=O)NC2CCCCC2)CCCCCCN1	4.2%
COc1cccc(CNC(=O)[C@@H]2C[C@@H](O)CN2C2CCN(C(=O)c3ccccn3)CC2)c1	13.2%
Cc1nc(C)c(C(=O)N(C)C2CCc3nn(CC4CC4)c(=O)n3CC2)s1 (configuration not stated)	41.5%
COCC(=O)N1CCc2nc(C(C)C)nc(-c3ccc(OC)cc3)c2CC1	-11.3%
Cc1cc(CNC(=O)c2cc(C(C)C)n3ncnc3n2)c2[nH]c(C)c(C)c2c1	8.91µM*
CCc1nc(-c2c3n(c(=O)n(Cc4cc(F)ccc4F)c2=O)CCCC3)no1	-0.4%
NC(=O)CNC(=O)C1=C[C@@H](Oc2cc(F)ccc2Br)[C@H](O)[C@H](O)C1	9.6%[44.1 µM]
Cc1ccc(C(=O)N2CCC3(CC2)CC(N(Cc2ccccc2)C2CC2)CCO3)cc1 (configuration not stated)	i
CCc1nc2c(c(-c3ccc(Cl)cc3)n1)CCN(Cc1ccccc1)CC2	i
CCOc1cc(C2C(C(=O)Nc3ccccc3)=C(C)Nc3ncnn32)cc(Br)c1O (configuration not stated)	1.9%
